Screen size: about 370,000 compounds; about 620 (0.17%) were called active. The sample as a whole holds a higher share of actives than the screen did. Values without a mark were called inactive.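 Rule for the calls: active = inhibition above the mean inhibition of all tested compounds plus 3 SD, set per campaign (cut at about 52% in these data); inactive = the rest.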

One may read the inhibition as the change of the read-out against control, counted positive when it falls.

Chain of Nuclear receptor coactivator 2 (Homo sapiens) (Q15596 whole entry, looked up, the tested form may be a part): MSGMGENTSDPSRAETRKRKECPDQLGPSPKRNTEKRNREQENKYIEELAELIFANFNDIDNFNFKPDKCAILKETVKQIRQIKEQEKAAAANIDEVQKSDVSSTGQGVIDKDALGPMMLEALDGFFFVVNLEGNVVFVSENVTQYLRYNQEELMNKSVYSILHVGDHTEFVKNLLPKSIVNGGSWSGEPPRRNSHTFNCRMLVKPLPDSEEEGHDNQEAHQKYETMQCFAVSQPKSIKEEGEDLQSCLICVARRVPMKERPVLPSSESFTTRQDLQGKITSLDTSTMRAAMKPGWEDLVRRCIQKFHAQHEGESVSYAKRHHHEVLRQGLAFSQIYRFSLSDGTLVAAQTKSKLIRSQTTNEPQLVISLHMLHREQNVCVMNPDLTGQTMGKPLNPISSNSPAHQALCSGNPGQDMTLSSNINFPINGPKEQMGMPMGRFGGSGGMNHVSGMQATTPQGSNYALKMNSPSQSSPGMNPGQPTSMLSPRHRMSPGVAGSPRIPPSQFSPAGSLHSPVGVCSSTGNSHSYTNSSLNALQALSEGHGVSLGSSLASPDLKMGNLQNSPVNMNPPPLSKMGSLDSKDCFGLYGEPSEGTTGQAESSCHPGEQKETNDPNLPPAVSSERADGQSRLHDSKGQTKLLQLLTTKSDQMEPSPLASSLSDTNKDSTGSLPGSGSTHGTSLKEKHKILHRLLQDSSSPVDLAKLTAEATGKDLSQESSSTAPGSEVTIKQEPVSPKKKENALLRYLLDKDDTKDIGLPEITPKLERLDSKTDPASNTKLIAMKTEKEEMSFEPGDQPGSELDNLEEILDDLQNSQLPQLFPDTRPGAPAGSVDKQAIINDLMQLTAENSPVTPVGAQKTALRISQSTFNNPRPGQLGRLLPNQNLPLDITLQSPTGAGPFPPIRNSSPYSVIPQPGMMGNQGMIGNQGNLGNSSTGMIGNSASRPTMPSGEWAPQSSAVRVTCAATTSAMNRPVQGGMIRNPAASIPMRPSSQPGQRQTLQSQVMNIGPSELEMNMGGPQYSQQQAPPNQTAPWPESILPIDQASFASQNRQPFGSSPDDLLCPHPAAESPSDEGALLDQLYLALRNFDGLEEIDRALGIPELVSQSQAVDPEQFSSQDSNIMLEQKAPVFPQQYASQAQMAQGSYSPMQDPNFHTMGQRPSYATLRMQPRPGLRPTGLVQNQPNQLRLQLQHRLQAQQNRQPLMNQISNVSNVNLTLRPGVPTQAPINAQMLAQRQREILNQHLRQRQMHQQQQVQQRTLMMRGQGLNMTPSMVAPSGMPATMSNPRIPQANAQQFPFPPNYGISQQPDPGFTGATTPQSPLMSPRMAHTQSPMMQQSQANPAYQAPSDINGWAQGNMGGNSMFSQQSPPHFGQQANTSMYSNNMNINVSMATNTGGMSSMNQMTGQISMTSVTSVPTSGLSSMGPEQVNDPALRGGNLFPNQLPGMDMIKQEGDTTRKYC

This assay has as its target Nuclear receptor coactivator 2 (Homo sapiens) (UniProt Q15596). The experiment in a line: decrease of SRC2 fusion reporter luminescence – cell-based, SRC2 inhibitor project, primary screen (AID 651957).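 Note: 0% = DMSO treated cells and 100% = cells given Gossypol at 36 µM.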 The note with it: HEK293 GAL4-SRC2 luciferase reporter, at 9 µM, hits give high values. A general note: In a reporter assay the amount or activity of a reporter protein is the signal.
In the case of `CN(C)[C@H]1CCN(c2cccc3c2S(=O)(=O)N2CC[C@H](C2)O3)C1`, the inhibition was -9.6%.
As for `CN1CCNC(=O)C1CC(=O)NCCC1=CCCCC1` (centres undefined), the figure is 20.1%; as for `COc1ccccc1CNC(=O)C1CCN(S(=O)(=O)c2ccc3c(c2)OCCO3)CC1`, -1.43%.
As for `Cc1ccccc1NC(=O)COC(=O)c1ccc(Sc2ncn[nH]2)c([N+](=O)[O-])c1`, the figure is -15.7%; as for `N#CCC[C@H]1CC[C@]2(CCCN(Cc3ccc(Cl)cc3)C2)O1`, 7.54%.
As for `O=C1C=C(c2ccccc2)CCC1`, the figure is -5.31%.
On to `COc1ccc2c(c1)CCC/C2=N\OC(=O)c1ccccc1F`, for which the inhibition was 4.64%.
Regarding `CCOC(=O)CNc1nc(Cl)nc(Nc2ccc(OC)cc2OC)n1`, the inhibition was -23.9%.
As for `COc1cccc(CN2CCN(Cc3ccc4cccc(F)c4n3)CC2CCO)c1` (centres undefined), the figure is -4.49%.
For `CC(C)N1CCCCC(NC(=O)C(C)(C)C)C1=O` (centres undefined), the inhibition is 11.4%.
As for `CCNc1nc(NC(C)C)nc(OCCOC(=O)c2ccccc2)n1`, the figure is -5.88%.
For the molecule `Cc1cccc(C(=O)Nc2c(-c3ccc(F)cc3)nc3ncccn23)c1`, the inhibition is 16.3%.
Next, `Cc1ccsc1C(=O)OCC(=O)c1cc(C)n(CC2CCCO2)c1C` (centres undefined): 73.2% (active); `Cc1nc(=O)c(-c2ccccc2)c(C)n1-c1ccc(Br)cc1`: -29.2%; `Cc1nnc(NC(=O)CSc2nccn2-c2cccc(C)c2C)s1`: -5.88%.
In the case of `COc1ccc(/C=C2/SC(=O)N(CCCCCC(=O)Nc3ccccc3C(=O)O)C2=S)cc1`, the inhibition is 58.3% (active).
For `Cc1ccc(S(=O)(=O)N(C)CC(=O)N2CCc3ccccc32)cc1`, the inhibition was -6.78%.
As for `CCCCn1c(N)c(N(CC)C(=O)c2ccc(N(C)S(=O)(=O)c3ccc(C)cc3)cc2)c(=O)[nH]c1=O`, the figure is -16.6%; as for `COc1cc(SC)ccc1C(=O)Nc1nc(C)cs1`, 73.4% (active).
As for `C[C@@H]1COc2cccc(N3CCCC3)c2S(=O)(=O)N1C`, the figure is -9.18%; as for `Cc1ccccc1NC(=O)Cn1nnc(-c2ccccc2F)n1`, 11.4%; as for `C=CCNC(=O)c1sc(SC)cc1-c1ccc(Cl)cc1`, 3.88%.
As for `O=C1CC[C@@H](COc2ccc3[nH]cc(-c4ccccc4)c3c2-c2ccccc2)N1`, the inhibition is 4.07%.
As for `COc1cc(/C=C/C(=O)OCC(=O)Nc2cccc(Oc3ccccc3)c2)ccc1O`, the figure is 11.1%; as for `CCOC(=O)CN(C(=O)COc1nc(C)cc(C)c1C#N)c1ccc(Cl)cc1`, -18%.
As for `Clc1ccc(C(Cn2ccnc2)OCc2ccsc2Cl)c(Cl)c1` (centres undefined), the figure is 7.22%; as for `CC(=O)Nc1ccc(NC(=O)COC(=O)C2CCC(C(C)(C)C)CC2)cc1` (centres undefined), -24.4%.
As for `CCOC(=O)N1CCN(C(=O)C[C@H]2C[C@@]3(C(=O)OC)C(=C[C@H](C(C)(C)C)O[C@@H]3C)N(Cc3ccc(Cl)cc3Cl)C2=O)CC1`, the figure is 23.9%; as for `CS(=O)(=O)N1CCN=C1SCc1ccc(F)cc1`, -10.1%.
Take `O=C(OC12CCCN(C1)/C(=C/c1ccccc1)C2)c1ccco1` (centres undefined): the inhibition is 9.76%.
As for `C=CCOc1ccc(C(=O)Nc2ccccc2C(=O)N2CCCC2)cc1`, the figure is -24.2%.
Take `COc1ccc(NC(=O)CN2C(=O)CSC2=O)cc1`: the inhibition is -15.1%.
Take `CCC(CO)Nc1cccc2c1S(=O)(=O)N(Cc1cn(Cc3ccccc3C(F)(F)F)nn1)Cc1ccccc1O2` (centres undefined): the inhibition was -19.2%.
As for `COc1ccc(C2=CN(Cc3ccccc3)C(c3ccc(OC)cc3)CC2=O)cc1` (centres undefined), the inhibition was 12.8%.
As for `CCOC(=O)[C@@]12CN(C(=O)OC(C)(C)C)CC=C1N(Cc1ccc(OC)cc1)C(=O)[C@H]2CC(=O)NCc1ccc(OC)c(OC)c1`, the figure is -4.35%; as for `CCOc1ccc(NC(=O)COC(=O)C2CCC(=O)N2)c([N+](=O)[O-])c1` (centres undefined), -12.2%.
Next, `COC(=O)[C@@H]1C[C@@]2(O)[C@@H](O)[C@@H](O)[C@@H](O)C[C@H]2N1Cc1ccc(C)s1`: -14.3%; `CC(=O)c1cc(-c2ccc3ccccc3c2)c(=O)n2c1CCC2`: -32.7%.
Regarding `CCOC(=O)C1=C(c2ccc(OC)cc2)C(=O)c2ccccc2C1=O`, the inhibition was 73.8% (active).
Next, `CC(C)(C)OC(=O)NCc1cc(F)ccc1/C=C/S(=O)(=O)NCCc1ccccc1`: 4.87%; `CCCCOCCCNC(=O)C[C@H]1C[C@@]2(C(=O)OC)C(=C[C@H](C(C)(C)C)O[C@@H]2C)N(CCc2ccc(OC)c(OC)c2)C1=O`: 1.08%.
Regarding `COC(=O)C1=C(C)N(Cc2cccc(C(F)(F)F)c2)C(=NCc2ccccc2)NC1c1ccc(Cl)cc1` (centres undefined), the inhibition was -0.5%.
With `O=S1(=O)c2c(cccc2N2CC[C@H](O)C2)O[C@@H]2CCN1C2`, the inhibition is -22.3%.
Next, `C[C@H](NC(=O)C1CC(=O)N(c2ccc3c(c2)OCO3)C1)C(=O)NCc1ccco1` (some centres undefined): -21.3%; `O=C(CN1C(=O)c2ccccc2S1(=O)=O)N1CCc2ccccc21`: 73.3% (active); `COc1c(C=O)c(CCN(C)C(=O)c2ccc(F)cc2)cc2c1OCO2`: 0.41%.
Regarding `COc1ccc(OC)c(CNC(=O)c2cc(=O)[nH]c3ccc(S(=O)(=O)N4CCCC4)cc23)c1`, the inhibition is -15.1%.
Next, `CCOC(=O)[C@]12CCCCC/C=C\1N(Cc1ccc(OC)cc1)C(=O)[C@H]2CC(=O)N1CCOCC1`: 8.19%.
With `OCCCNc1nccc(-c2cc(Nc3cccc(Cl)c3)ncn2)n1`, the inhibition was 56.3% (active).
As for `CCC(C)CN1C(=O)CN(S(C)(=O)=O)CC1(C)C(=O)Nc1ccc2c(c1)OCCO2` (centres undefined), the figure is -21.3%.
For `COc1ccc(N2CCN(CCNS(=O)(=O)c3ccc([N+](=O)[O-])cc3)CC2)cc1`, the inhibition was 9.36%.
Next, `CC(C)(C)C(c1nc2ccccc2[nH]1)n1c(Cc2csc3ccccc23)nc2ccccc21` (centres undefined): -15%; `CCCC(=O)N1CCC1(C)C(=O)NCc1ccc(SC)cc1` (centres undefined): -38.9%; `C=CCn1c(SCC(N)=O)nnc1-c1ccccc1OC`: -9.59%.
As to `COc1cccc(NC(=O)N(C)C[C@@H]2OCc3cn(nn3)CCCC(=O)N([C@@H](C)CO)C[C@H]2C)c1`, the inhibition was -2.21%.
As for `COc1ccc(S(=O)(=O)N2CCc3ccccc32)cc1C(=O)Nc1cc(S(C)(=O)=O)ccc1Cl`, the figure is -10.2%; as for `Cc1ccc(CSc2nnc(SCC(=O)NN=Cc3cc(Br)ccc3F)s2)cc1`, 15%.
Next, `CC(c1ccc(N)cc1)c1cn(C)c2ccccc12` (centres undefined): -4.44%; `Cc1cccc(NC(=O)c2cc3c(C)nn(-c4ccccc4)c3s2)c1`: 0.27%; `CCCCOCCCNC(=O)C[C@H]1C[C@@]2(C(=O)OC)C(=C[C@H](COCc3ccccc3)O[C@@H]2C)N(Cc2cccc3ccccc23)C1=O`: 6.59%.
Next, `COC(=O)C1=C(C)N(Cc2ccc(C(F)(F)F)cc2)C(=NCc2ccc(C(F)(F)F)cc2)NC1c1cccc(Cl)c1` (centres undefined): -4.35%; `Cc1ccccc1CN1CCCCC(NC(=O)c2cccc(C#N)c2)C1=O` (centres undefined): -18.3%.
In the case of `CC(CCN1CCC(C(O)(c2ccccc2)c2ccccc2)CC1)Oc1ccc(Cl)cc1` (centres undefined), the inhibition was -21.2%.
For the molecule `O=S1(=O)c2ccc(Br)cc2OC[C@@H](Cc2ccccc2)N1Cc1cn(Cc2ccco2)nn1`, the inhibition was -13.6%.
Next, `CCOC(=O)[C@]12CCCC3=C1N(CCC3)C(=O)[C@@H](CC(=O)N1CCSCC1)C2`: 12.6%; `COc1cccc(CC(=O)N2CCN(C(=O)C(=O)c3cccc(C(F)(F)F)c3)CC2)c1`: 7.57%; `Cc1nc(N)nc(SCc2ccc([N+](=O)[O-])cc2)c1N`: -3.96%.
Next, `COC(=O)[C@]12C[C@H](CC(=O)NCc3ccccc3)C(=O)N(CCC3=CCCCC3)C1=C[C@H](C(C)(C)C)O[C@@H]2C`: 28.1%; `O=C1NC(c2ccccc2)Cc2ccncc21` (centres undefined): 58.9% (active); `CC(C)CC1NC(=O)c2cc(Cl)ccc2-n2c1nc1ccccc1c2=O` (centres undefined): 5.29%.
As for `COC(=O)C1=C(C)N(Cc2cccc(C(F)(F)F)c2)C(=NCc2cccc(C(F)(F)F)c2)NC1c1ccccc1C(F)(F)F` (centres undefined), the figure is -30.7%; as for `C=CCOc1ccc(/C=C2\SC(=S)N(CCC(=O)O)C2=O)cc1`, 85.7% (active); as for `O=C(CN1CCN(c2ccc(O)cc2)CC1)NC1CCCc2ccccc21` (centres undefined), 0.42%.
Regarding `CC(=O)Nc1ccc(NC(=O)C(C)n2c3ccccc3c3nc(=O)cc(C)n32)cc1` (centres undefined), the inhibition was -6.71%.
In the case of `COC(=O)c1cc(S(=O)(=O)N2CCN(c3ccccc3C)CC2)cn1C`, the inhibition is 20.3%.
Next, `CCOc1cc(/C=C(/C#N)c2ccc(Cl)cc2)cc(Cl)c1OCC(=O)O`: 56.9% (active).
As for `COc1cc(Cl)c(C)cc1NC(=O)COC(=O)c1cc(SC)ccc1Cl`, the figure is -3.4%.
On to `Cc1cccc(NC(=O)c2nc(S(=O)(=O)Cc3ccccc3)ncc2Cl)c1`, for which the inhibition is 64.1% (active).
As for `Cc1ccc(NC(=O)Nc2cc(C)nn2-c2ccccc2)cc1`, the figure is -32.3%; as for `CCCCn1c(N)c(N(Cc2ccccc2OC)C(=O)COc2cc(C)ccc2Cl)c(=O)[nH]c1=O`, -2.7%.
As for `COC(=O)[C@]12C[C@H](CC(=O)NCc3cccc(C(F)(F)F)c3)C(=O)N(Cc3ccc4c(c3)OCO4)C1=C[C@H](COCc1ccccc1)O[C@@H]2C`, the inhibition was 4.24%.
Regarding `CCCCCCCCN1C(=O)[C@@H](CC(=O)NCCCC)C[C@@]2(C(=O)OC)C1=C[C@H](C(C)(C)C)O[C@@H]2C`, the inhibition is -9.63%.
Next, `CCC(c1ccc(NC(=O)OC(C)(C)C)cc1)c1cc(OC)cc(OC)c1` (centres undefined): 11.3%.
Next, `COc1ccc(N2c3ccccc3CN(Cc3ccccc3)[C@@H](C)[C@H]2Cc2ccc(-c3ccccc3)cc2)cc1`: -9.73%.

For the origin of these results see PubChem BioAssay AID651957 (The Scripps Research Institute Molecular Screening Center, 2012).
